Here are results for 15 compounds from PubChem BioAssay (EPA / NIEHS).

Records with an inconclusive call do not appear. Active and inactive are the calls of the source. How the source made its calls, unless noted: active means hit-call score of the fitted dose curve at least 0.9, where 1 is the maximum; inconclusive means response in the unintended direction; inactive means score below 0.9.

Assay [1] can be described thus: TOX21_p53_BLA_p2_viability: Viability Assessment in the Tox21 HCT-116 p53 Agonism Beta-lactamase Assay, Phase 2 (AID 2283591).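 Further: compound exposure lasted 16 h at 37 °C; actives lower the ATP signal meaning cytotoxicity.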 Summed up:
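HCT116 p53-bla cells, 4000/well, dosed after 5 h plating (217-fold dilution of DMSO stocks) and incubated 16 h at 37C. Viability taken as cellular ATP by CellTiter-Glo luminescence after 30 min RT; signal loss marks cytotoxicity.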

Assay [2] concerns the target Cellular tumor antigen p53 (Homo sapiens) (UniProt P04637). Nature of the assay: TOX21_p53_BLA_p2_ratio: Tox21 HCT-116 p53 Agonism Beta-lactamase Assay, Ratio, Phase 2 (AID 2283592). The method in brief: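 Cleaved-to-uncleaved substrate ratio (460 vs 530 nm) measured in HCT116 cells with an inducible beta-lactamase reporter linked to p53 activity. Compounds incubated 16 h at 37C before 2 h room-temperature CCF4-AM loading.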

The target is the same in assay [3]. Nature of the assay: TOX21_p53_BLA_p3_ratio: Tox21 HCT-116 p53 Agonism Beta-lactamase Assay, Ratio, Phase 3 (AID 2283596). The method in brief:
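Cells were seeded at 4000/well, rested 5 h at 37C, then dosed with DMSO compound solutions (217-fold dilution) for 16 h. CCF4-AM substrate was loaded for 2 h at room temperature, and the 460/530 nm emission ratio was fitted for gain of signal versus DMSO.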

Assay [4] in a line: TOX21_p53_BLA_p4_viability: Viability Assessment in the Tox21 HCT-116 p53 Agonism Beta-lactamase Assay, Phase 4 (AID 2283597).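 Further: hits lower the luminescence signal meaning cytotoxicity.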 Summed up:
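Viability is taken as cellular ATP: after 16 h compound exposure of HCT116 cells and a 2 h room-temperature CCF4-AM substrate step, CellTiter-Glo reagent is added and luminescence is measured 30 min later.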

The nature of assay [5]: TOX21_p53_BLA_p5_viability: Viability Assessment in the Tox21 HCT-116 p53 Agonism Beta-lactamase Assay, Phase 5 (AID 2283600). The method in brief:
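Viability is taken from cellular ATP content, measured by luciferase luminescence in the same wells after the beta-lactamase ratio read. Cells are seeded at 4000 per well and exposed to DMSO-dissolved compounds, diluted 217-fold, for 16 h.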

Assay [6] deals with Cellular tumor antigen p53 (Homo sapiens) (UniProt P04637). The assay can be described thus: TOX21_p53_BLA_p4_ratio: Tox21 HCT-116 p53 Agonism Beta-lactamase Assay, Ratio, Phase 4 (AID 2283601). The method in brief: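 HCT-116 p53 beta-lactamase reporter cells (4000/well) preincubated 5 h, then compound (217-fold dilution of DMSO stock) for 16 h at 37C. CCF4-AM substrate added 2 h at room temperature; 460/530 nm emission ratio fitted upward versus DMSO.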
Cellular tumor antigen p53 (Homo sapiens), sequence (P04637 whole entry, looked up): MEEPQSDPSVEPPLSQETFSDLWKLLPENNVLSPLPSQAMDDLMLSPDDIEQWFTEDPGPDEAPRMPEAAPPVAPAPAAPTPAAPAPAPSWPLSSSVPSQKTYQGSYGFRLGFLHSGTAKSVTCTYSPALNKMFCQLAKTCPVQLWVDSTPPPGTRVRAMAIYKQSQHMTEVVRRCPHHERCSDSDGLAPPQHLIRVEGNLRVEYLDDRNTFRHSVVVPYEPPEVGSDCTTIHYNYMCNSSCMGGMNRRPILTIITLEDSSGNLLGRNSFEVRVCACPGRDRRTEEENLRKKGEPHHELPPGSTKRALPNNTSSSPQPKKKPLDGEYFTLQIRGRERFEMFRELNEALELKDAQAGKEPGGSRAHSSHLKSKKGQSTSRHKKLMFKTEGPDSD

A short description of assay [7]: CCTE_Deisenroth_DEVTOX-GLR_legacy_CellCount: (Legacy) Viability Assessment in CCTE's DevTox GLR-Endo Assay, Deisenroth Lab (AID 2284331; active means hit-call score of the fitted dose curve at least 0.9, where 1 is the maximum; inactive means score below 0.9). The conditions noted are these: actives raise or lower the signal. The method in brief: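 RUES2-GLR human pluripotent cells were seeded 24 h, then differentiated 48 h with two compound doses at 24 h intervals (10-point, 1 nM - 200 uM). Fixed nuclei were imaged and counted; bidirectional fitting versus 0.2% DMSO.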

The test system of assay [8] is SRY-box transcription factor 17 (SOX17) Protein Expression, Deisenroth Lab, SOX17 (gene 64321). The assay can be described thus: CCTE_Deisenroth_DEVTOX-GLR_legacy_Sox17: (Legacy) CCTE's DevTox GLR-Endo Assay Evaluation of SRY-box transcription factor 17 (SOX17) Protein Expression, Deisenroth Lab (AID 2284341; active means hit-call score of the fitted dose curve at least 0.9, where 1 is the maximum; inactive means score below 0.9). The conditions noted are these: actives raise or lower the signal. Summed up:
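Percent SOX17-positive cells, scored by high-content imaging as mean intensity exceeding pluripotent-control median by 5x BMAD, divided by cell count. Human RUES2-GLR endoderm differentiation, 48 h, two exposures 24 h apart, 1 nM–200 uM; DMSO-referenced bidirectional fitting.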

Assay [9] has as its system SRY-box transcription factor 2 (SOX2) Protein Expression, Deisenroth Lab, SOX2 (gene 6657). The assay can be described thus: CCTE_Deisenroth_DEVTOX-GLR_legacy_Sox2: (Legacy) CCTE's DevTox GLR-Endo Assay Evaluation of SRY-box transcription factor 2 (SOX2) Protein Expression, Deisenroth Lab (AID 2284346; active means hit-call score of the fitted dose curve at least 0.9, where 1 is the maximum; inactive means score below 0.9). Summed up:
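Read-out: fraction of Sox2+ cells by high-content fluorescence imaging of fixed RUES2-GLR cells after 48 h differentiation with two 24 h-spaced exposures. Positivity cutoff 5x BMAD above endoderm control median; 0.2% DMSO median subtracted.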

Assay [10] has as its system SRY-box transcription factor 17 (SOX17) Protein Expression, Deisenroth Lab, SOX17 (gene 64321). The assay can be described thus: CCTE_Deisenroth_DEVTOX-GLR_Endo_SOX17: CCTE's DevTox GLR-Endo Assay Evaluation of SRY-box transcription factor 17 (SOX17) Protein Expression, Deisenroth Lab (AID 2284413; active means hit-call score of the fitted dose curve at least 0.9, where 1 is the maximum; inactive means score below 0.9). The method in brief: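 Human RUES2-GLR cells carrying an inducible fluorescent reporter are differentiated in defined media for 48 h and dosed twice, 24 h apart. After fixation and nuclear staining, imaging yields SOX17+ cell percentage relative to 0.2% DMSO-treated differentiated cells.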

Assay [11] has as its system Brachyury (BRA) Protein Expression, TBXT (gene 6862). The assay can be described thus: CCTE_Deisenroth_DEVTOX-GLR_Endo_BRA: CCTE's DevTox GLR-Endo Assay Evaluation of Brachyury (BRA) Protein Expression, Deisenroth Lab (AID 2284417; active means hit-call score of the fitted dose curve at least 0.9, where 1 is the maximum; inactive means score below 0.9). Summed up:
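Endpoint is the fraction of BRA reporter-positive cells over total nuclei, corrected by subtracting the 0.2% DMSO value. Chemicals (1 nM - 200 uM, 10 points) were dosed twice during 48 h differentiation of RUES2-GLR cells, read by imaging.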

The nature of assay [12]: CCTE_Deisenroth_DEVTOX-GLR_Endo_CellCount: Viability Assessment in CCTE's DevTox GLR-Endo Assay, Deisenroth Lab (AID 2284420; active means hit-call score of the fitted dose curve at least 0.9, where 1 is the maximum; inactive means score below 0.9). The method in brief:
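Viability in differentiating RUES2-GLR cultures is scored by fluorescent nuclear counts after 48 h and two 24-hourly chemical treatments, as percent change from the 0.2% DMSO control.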

Assay [13] deals with SRY-box transcription factor 17 (SOX17) Protein Expression, Deisenroth Lab, SOX17 (gene 64321). Nature of the assay: CCTE_Deisenroth_DEVTOX-GLR_Pluri_SOX17: CCTE's DevTox GLR-Pluri Assay Evaluation of SRY-box transcription factor 17 (SOX17) Protein Expression, Deisenroth Lab (AID 2284427). The method in brief:
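Seed cells 24 h; differentiate 48 h, dosing at 0 and 24 h (1 nM - 200 uM); fix, stain nuclei, image 5 fields per well; count SOX17+ cells over total cells and subtract 0.2% DMSO control.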

A short description of assay [14]: CCTE_Deisenroth_DEVTOX-GLR_Pluri_CellCount: Viability Assessment in CCTE's DevTox GLR-Pluri Assay Evaluation of Total Cell Counts, Deisenroth Lab (AID 2284430; active means hit-call score of the fitted dose curve at least 0.9, where 1 is the maximum; inactive means score below 0.9). Summed up: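 Cytotoxicity readout: fluorescent nuclei counts by high-content imaging, expressed as percent change relative to 0.2% DMSO. Human RUES2-GLR pluripotent line differentiated 48 h, dosed twice at 24-h intervals across 1 nM - 200 uM (10 points).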

Assay [15] can be described thus: CCTE_Harrill_HTTr_Viability_MCF7: CCTE's 6-hour Cell Viability Assessment for the High-Throughput Transcriptomics (HTTr) Platform, in MCF-7 cells cultured in DMEM + 10% fetal bovine serum, Harrill Lab (AID 2284010; active means hit-call score of the fitted dose curve at least 0.9, where 1 is the maximum; inactive means score below 0.9). The method in brief:
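Eight-point concentration series, six-hour exposure. Propidium iodide exclusion imaged to assess membrane integrity as a cytotoxicity readout; bidirectional fitting was done with DMSO as negative control and activity baseline.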

A short description of assay [16]: CCTE_Harrill_HTTr_Apoptosis_MCF7: CCTE's 6-hour Apoptosis Assessment for the High-Throughput Transcriptomics (HTTr) Platform, in MCF-7 cells cultured in DMEM + 10% fetal bovine serum, Harrill Lab (AID 2284011; active means hit-call score of the fitted dose curve at least 0.9, where 1 is the maximum; inactive means score below 0.9). The method in brief:
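Cells are dosed with test chemicals at eight concentrations and imaged 6 hours later for caspase-3/7 activity using a green fluorogenic detection reagent. Activity is fitted in both directions against DMSO controls.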

For assay [17], the target named is Cellular tumor antigen p53 (Homo sapiens) (UniProt P04637). The assay can be described thus: TOX21_p53_BLA_p5_ratio: Tox21 HCT-116 p53 Agonism Beta-lactamase Assay, Ratio, Phase 5 (AID 2283599). The method in brief: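 HCT-116 p53-bla cells (4000/well) plated 5 h, dosed with compound (217-fold DMSO dilution) for 16 h at 37 C; CCF4-AM substrate 2 h at room temperature. Activity is the 460/530 nm emission ratio (405 nm excitation), fitted in gain-of-signal direction versus DMSO.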

By AC50 is commonly meant the midpoint of the concentration-response curve, whichever way the signal moves.

As to `OC[C@H]1O[C@@H](n2cnc3c2NC=NC[C@H]3O)C[C@@H]1O`, the compound was classed as inactive in assay [1], in assay [2], in assay [3], in [4], in [5] and in assay [6].

Regarding `O=S(=O)(O)CCO`, the call in [1], in assay [2], in assay [3], in [4], in assay [5] and in assay [6] was inactive.

On to `CN1CCN2c3ccccc3Cc3ccccc3C2C1` (stereo unspecified), for which the AC50 was 38.9 µM (active) in assay [1]; 44.4 µM (active) in assay [2]; 37.8 µM (active) in [4]; 43.6 µM (active) in [6]; 36.5 µM (active) in assay [7]; 34.3 µM (active) in [8]. Further, the AC50 in assay [9] is 50.1 µM (active); in [10] it was 34.1 µM (active); in assay [11], 71.3 µM (active); in assay [12], 36.4 µM (active); in assay [13] it was 57 µM (active); in assay [14] it was 0.877 µM (active). For the same compound, the result in assay [3] and in assay [5] was inactive.

As to `C[C@@H]1O[C@@H](OC[C@H]2O[C@@H](Oc3c(-c4ccc(OCCO)c(OCCO)c4)oc4cc(OCCO)cc(O)c4c3=O)[C@H](O)[C@@H](O)[C@@H]2O)[C@H](O)[C@H](O)[C@H]1O`, the compound was classed as inactive in assay [1], in assay [2], in assay [3], in assay [4] and in assay [6].

With `C[C@@H](O)[C@H]1C(=O)N2C(C(=O)O)=C(S[C@@H]3CN[C@H](C(=O)N(C)C)C3)[C@H](C)[C@H]12`, the call in [1], in assay [2], in [3], in assay [4], in assay [5] and in [6] was inactive.

As for `COc1cc2c(c(OC)c1OC)-c1c(cc3c(c1OC)OCO3)C[C@@H](C)[C@](C)(O)C2`, the call in assay [1], in assay [2], in assay [3], in assay [4] and in [6] was inactive.

In the case of `CC[N+](CC)(CC)CCC(O)(c1ccccc1)C1CCCCC1` (stereo unspecified), the compound was called inactive in [1], in assay [2], in assay [3], in assay [4], in assay [5] and in assay [6].

Turning to `Cc1ccccc1N1CCN(CCc2nnc3n2CCCC3)CC1`, the compound was called inactive in assay [1], in assay [2], in [3], in [4], in assay [5] and in assay [6].

Turning to `CCC(=O)c1c(O)cc(O)cc1O`, the call in assay [1], in assay [2], in [3], in assay [4] and in assay [6] was inactive.

As to `CC(CCc1ccccc1)NCC(O)c1ccc(O)c(C(N)=O)c1` (stereo unspecified), the compound was called inactive in assay [1], in [2], in assay [3], in assay [4], in assay [5] and in assay [6]. Also, the result in assay [15] and in assay [16] was inactive.

Regarding `CCCCC(=O)O[C@]1(C(=O)CO)[C@H](C)C[C@H]2[C@@H]3CCC4=CC(=O)C=C[C@]4(C)[C@@]3(F)[C@@H](O)C[C@@]21C`, the compound was classed as inactive in assay [1], in assay [2], in assay [3], in [4], in [5] and in assay [6].

As for `O=C(O)c1ccccc1OP(=O)(O)O`, the outcome in [1], in assay [2], in assay [3], in [4] and in assay [6] was inactive.

For `O=[N+]([O-])c1ccc2ncccc2c1`, the call in assay [1], in assay [2], in assay [3], in assay [4], in assay [5] and in assay [6] was inactive.

For the compound `CC(C)(O)C(=O)O`, the compound was classed as inactive in assay [1], in assay [2], in assay [3], in assay [4], in assay [17] and in assay [6].

In the case of `Cc1ccccc1OCC1CO1` (stereo unspecified), the result in assay [1], in assay [2], in assay [3], in [4], in assay [5] and in assay [6] was inactive.
